# Several values for one entry are separate records, joined by “and”; a condition that tells them apart may be missing. Equal entries are not always repeated. Results filed as inconclusive are left out. A call without a number means that no potency is given here. Some compounds were tested as several samples or in several runs, with calls that do not always agree. Activity calls are given as the source filed them. Unless noted, calls come from the whole dose curve; as a rule, active = well fitted curve in the direction sought with a large enough effect; inconclusive = small, poorly fitted or top-dose-only effect, or another doubt; inactive = no such curve, though single readings can be large; an effect the other way counts as inactive or inconclusive.
# What was measured:
# [1] = Primary qHTS for inhibitors of nuclear receptor binding SET domain protein 2 (NSD2) in an isogenic RCH-ACV NSD2 p.E1099K mutant (9B) (AID 1645876); note: nearly all actives have a fitted effect of over 70% in size; note: potency is the fitted concentration of half-maximal effect
# [2] = Primary qHTS for inhibitors of nuclear receptor binding SET domain protein 2 (NSD2) in an RCH-ACV wild type WT cells (2C) (AID 1645877); note: nearly all actives have a fitted effect of over 70% in size; note: potency is the fitted concentration of half-maximal effect
# [3] = target: Glutathione peroxidase 1 (Homo sapiens) (UniProt P07203); assay: Primary qHTS Assay for Inhibitors of Recombinant Selenoprotein Glutathione Peroxidase 1 (GPX1) (AID 1845191); note: nearly all actives have a fitted effect of over 65% in size
# Method in brief: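 Recombinant GPX1 (10 nM final) was preincubated with compound for 30 min at room temperature, then reacted with 1 mM GSH, 0.5 mM CHP, 0.5 mM NADPH and 100 nM glutathione reductase; NADPH fluorescence (340/450 nm) was read at 0 and 15 min.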
# [4] = target: Phospholipid hydroperoxide glutathione peroxidase GPX4 (Homo sapiens) (UniProt P36969); assay: Primary qHTS Assay for Inhibitors of Recombinant Selenoprotein Glutathione Peroxidase 4 (GPX4) (AID 1845192); note: nearly all actives have a fitted effect of over 65% in size
# Method in brief: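 GR-coupled readout: 100 nM GR, 1 mM GSH, 0.5 mM NADPH; NADPH fluorescence (ex 340/em 450 nm) read at t=0 and after 15 min RT. GPX4 200 nM, preincubated 30 min with compound; substrate 0.5 mM CHP.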
# [5] = target: Catechol O-methyltransferase (Homo sapiens) (UniProt P21964); assay: Confirmatory Screen for Target Class Profiling of Small Molecule Inhibitors of Methyltransferases (AID 1745852; calls by dose curve); settings: MTase-Glo luminescence, SAH detection, recombinant enzyme; measured here: COMT max response; stronger effect = lower value
# [6] = target: Guanidinoacetate N-methyltransferase (Homo sapiens) (UniProt Q14353); assay: as above; settings: MTase-Glo luminescence, SAH detection, recombinant enzyme; at 57.3 µM (top of the series)
# [7] = target: Nicotinamide N-methyltransferase (Homo sapiens) (UniProt P40261); assay: as above; settings: MTase-Glo luminescence, SAH detection, recombinant enzyme; measured here: NNMT max response; stronger effect = lower value
# [8] = target: Phenylethanolamine N-methyltransferase (Homo sapiens) (UniProt P11086); assay: as above; settings: MTase-Glo luminescence, SAH detection, recombinant enzyme; measured here: PNMT max response; stronger effect = lower value
# [9] = target: Metallo-beta-lactamase type 2 (Klebsiella pneumoniae) (UniProt C7C422); assay: qHTS to identify inhibitors of the New Delhi Metallo-beta-lactamase (NDM): assay validation screen against the NCATS LOPAC Collection (AID 1794843);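 note: nitrocefin turnover by NDM-1 measured as 485 nm absorbance at plateau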
# Method in brief: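 Nitrocefin hydrolysis (50 uM substrate stock) by NDM-1, 2 nM final, was followed by 485 nm absorbance after compound preincubation; buffer was 50 mM HEPES pH 7.0, 1 uM ZnSO4, 0.01% Tween20.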
# Chain of Glutathione peroxidase 1 (Homo sapiens) (P07203 whole entry, looked up): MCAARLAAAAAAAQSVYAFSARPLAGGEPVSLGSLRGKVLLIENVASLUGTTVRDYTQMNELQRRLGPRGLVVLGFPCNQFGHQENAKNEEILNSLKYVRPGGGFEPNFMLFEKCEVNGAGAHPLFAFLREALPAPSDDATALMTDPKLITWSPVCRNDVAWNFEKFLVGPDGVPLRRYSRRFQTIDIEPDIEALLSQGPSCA
# Chain of Phospholipid hydroperoxide glutathione peroxidase GPX4 (Homo sapiens) (P36969 whole entry, looked up): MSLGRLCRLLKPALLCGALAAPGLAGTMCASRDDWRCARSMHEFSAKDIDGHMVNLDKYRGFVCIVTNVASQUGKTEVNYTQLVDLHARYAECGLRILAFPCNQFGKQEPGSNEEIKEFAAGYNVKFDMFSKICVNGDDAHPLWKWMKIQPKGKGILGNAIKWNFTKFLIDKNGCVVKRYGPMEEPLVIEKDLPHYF
# Chain of Metallo-beta-lactamase type 2 (Klebsiella pneumoniae) (C7C422 whole entry, looked up): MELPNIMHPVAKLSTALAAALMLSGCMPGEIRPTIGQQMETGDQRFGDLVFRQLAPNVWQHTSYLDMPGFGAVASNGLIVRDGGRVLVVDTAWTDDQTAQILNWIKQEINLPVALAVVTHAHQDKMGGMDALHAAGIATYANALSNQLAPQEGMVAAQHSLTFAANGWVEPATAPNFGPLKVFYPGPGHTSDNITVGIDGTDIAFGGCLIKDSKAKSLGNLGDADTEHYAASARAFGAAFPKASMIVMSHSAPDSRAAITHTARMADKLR
# Chain of Phenylethanolamine N-methyltransferase (Homo sapiens) (P11086 whole entry, looked up): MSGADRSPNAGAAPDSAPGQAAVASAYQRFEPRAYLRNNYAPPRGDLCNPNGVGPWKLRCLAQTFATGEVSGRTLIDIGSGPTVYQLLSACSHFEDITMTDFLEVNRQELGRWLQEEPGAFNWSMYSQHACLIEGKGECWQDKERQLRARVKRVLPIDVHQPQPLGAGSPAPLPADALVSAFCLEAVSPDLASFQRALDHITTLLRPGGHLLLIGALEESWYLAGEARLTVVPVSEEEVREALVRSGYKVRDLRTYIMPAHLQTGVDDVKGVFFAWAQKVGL
# Chain of Nicotinamide N-methyltransferase (Homo sapiens) (P40261 whole entry, looked up): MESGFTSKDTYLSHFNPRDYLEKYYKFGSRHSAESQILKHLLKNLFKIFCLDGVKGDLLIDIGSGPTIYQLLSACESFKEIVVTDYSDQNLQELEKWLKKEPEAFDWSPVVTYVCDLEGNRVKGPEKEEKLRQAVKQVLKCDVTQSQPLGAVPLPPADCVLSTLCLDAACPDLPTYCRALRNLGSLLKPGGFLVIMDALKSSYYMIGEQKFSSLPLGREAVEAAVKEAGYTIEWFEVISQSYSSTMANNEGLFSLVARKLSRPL
# Chain of Catechol O-methyltransferase (Homo sapiens) (P21964 whole entry, looked up): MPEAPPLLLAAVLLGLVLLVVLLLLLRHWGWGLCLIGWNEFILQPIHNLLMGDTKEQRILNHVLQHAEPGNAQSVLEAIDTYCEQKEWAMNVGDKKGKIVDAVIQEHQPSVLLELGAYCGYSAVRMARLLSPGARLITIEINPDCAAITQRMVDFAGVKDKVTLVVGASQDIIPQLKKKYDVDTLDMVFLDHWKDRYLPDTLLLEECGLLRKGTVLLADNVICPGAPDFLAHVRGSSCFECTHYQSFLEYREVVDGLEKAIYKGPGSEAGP
smiles,measurement,setting,value
CCCCCCCCCCCCCCCCCCNC(=O)OC1CCN(C(=O)OC[C@H](COC(=O)N(Cc2cccc[n+]2CC)C(=O)c2ccccc2OC)OC)CC1,Potency,[1],2.66 µM (active)
same,Potency,[2],2.66 µM (active)
same,Potency,[3],inactive
same,Potency,[4],inactive
O=C(OCC1(COC(=O)c2cccnc2)CCCC(COC(=O)c2cccnc2)(COC(=O)c2cccnc2)C1O)c1cccnc1,Potency,[1],inactive
same,Potency,[2],inactive
same,Potency,[3],inactive
CN1CCC(Nc2ncc3ncnc(Nc4ccc(F)c(Cl)c4)c3n2)CC1,Potency,[1],15 µM (active)
same,Potency,[2],11.9 µM (active)
same,Potency,[3],inactive
CN1[C@@H]2CC[C@H]1CC(NC(=O)n1c(=O)[nH]c3ccccc31)C2 (some centres undefined),Potency,[1],inactive
same,Potency,[2],inactive
same,Potency,[3],inactive
same,Potency,[4],inactive
O=C1NC(c2ccccc2)(c2ccccc2)C(=O)N1COP(=O)(O)O,Potency,[1],inactive
same,Potency,[2],inactive
same,Potency,[3],inactive
same,Potency,[4],inactive
CN(C)C(=O)CNC(=O)Cc1ccccc1,Potency,[1],inactive
same,Potency,[2],inactive
same,Potency,[3],inactive
same,Potency,[4],inactive
COC(=O)CCCCC(CCSS/C(CCO)=C(\C)N(C=O)Cc1cnc(C)nc1N)SC(C)=O (centres undefined),Potency,[1],inactive
same,Potency,[2],inactive
same,Potency,[3],inactive
same,Potency,[4],inactive
CCCCC(CC)CNC(=O)CC(C)OC(=O)CCC(=O)O (centres undefined),Potency,[1],inactive
same,Potency,[2],inactive
same,Potency,[3],inactive
same,Potency,[4],inactive
COC(=O)c1cc(Cl)ccc1NS(=O)(=O)C(F)(F)F,Potency,[1],inactive
same,Potency,[2],inactive
same,Potency,[3],inactive
same,Potency,[4],inactive
CCCc1ccc(OCC(=O)N2CCN(C(=O)COc3ccc(CCC)cc3OC)CC2)c(OC)c1,Potency,[1],inactive
same,Potency,[2],inactive
same,Potency,[3],inactive
same,Potency,[4],inactive
CCOc1ccc(NS(=O)(=O)c2ccc(N)cc2)nn1,Potency,[1],inactive
same,Potency,[2],inactive
same,Potency,[3],inactive
same,Potency,[4],inactive
CC(=O)[C@H]1CC[C@H]2[C@@H]3C=CC4=CC(=O)CC[C@@]4(C)[C@@H]3CC[C@]12C,Potency,[1],13.3 µM (active) and inactive
same,Potency,[2],23.7 µM (active) and inactive
same,Potency,[3],inactive
CCCCN(CCN(CCCC)C(=O)N1CCOCC1)C(=O)N1CCOCC1,Potency,[1],inactive
same,Potency,[2],inactive
same,Potency,[3],inactive
CC(C)(C)c1nnc(NS(=O)(=O)c2ccccc2)s1,Potency,[1],inactive
same,Potency,[2],inactive
same,Potency,[3],inactive
same,Potency,[4],inactive
C[C@H]1NCc2cc(-c3ccc4c(=O)c(C(=O)O)cn(C5CC5)c4c3OC(F)F)ccc21,Potency,[1],inactive
same,Potency,[2],inactive
same,Potency,[3],inactive
same,Potency,[4],inactive
C[C@H]1C[C@@H]2[C@H]([C@@H](O)C[C@@]3(C)[C@H]2CC[C@]3(O)C(=O)CO)[C@@]2(C)C=CC(=O)C=C12,Potency,[1],inactive
same,Potency,[2],26.6 nM (active) and 74.2 nM (active)
same,Potency,[3],inactive
same,Potency,[4],inactive
C/C(=N/NC(=O)c1ccncc1)C(=O)O,Potency,[1],inactive
same,Potency,[2],inactive
same,Potency,[3],inactive
same,Potency,[4],inactive
CCCCOCCOC(=O)c1cccnc1,Potency,[1],inactive
same,Potency,[2],inactive
same,Potency,[3],inactive
same,Potency,[4],inactive
CCN1CCN(C(=O)N[C@@H](C(=O)N[C@@H]2C(=O)N3[C@@H]2SC(C)(C)[C@H]3C(=O)O)c2ccccc2)C(=O)C1=O,Potency,[1],inactive
same,Potency,[2],inactive
same,Potency,[3],inactive
same,Potency,[4],inactive
O=c1[nH]c(=O)n([C@H]2O[C@H](CO)[C@@H](O)[C@@H]2O)cc1/C=C\Br,Potency,[1],inactive
same,Potency,[2],inactive
same,Potency,[3],inactive
same,Potency,[4],inactive
CCCCCN(CCCOC)C(=O)C(CCC(=O)O)NC(=O)c1ccc(Cl)c(Cl)c1 (centres undefined),Potency,[1],inactive
same,Potency,[2],inactive
same,Potency,[3],inactive
CCCc1c2oc(C(=O)O)cc(=O)c2cc2c(=O)cc(C(=O)O)n(CC)c12,Potency,[1],inactive
same,Potency,[2],inactive
same,Potency,[3],inactive
C=CCOc1cc(Cl)ccc1C(=O)NCCN(CC)CC,Potency,[1],inactive
same,Potency,[3],inactive
same,Potency,[4],inactive
COc1cc2c(cc1OC)C(=O)CC2,Potency,[2],inactive
CCOC(=O)C1=C(C)NC(C)=C(C(=O)OCC)C1c1ccccc1/C=C/C(=O)OC(C)(C)C,Potency,[1],21.1 µM (active)
same,Potency,[2],16.8 µM (active)
same,Potency,[4],inactive
CN(C)c1cc2c(Nc3ccc4c(cnn4Cc4ccccc4)c3)ncnc2cn1,Potency,[1],23 µM (active)
same,activity,[5],5.63%
same,"activity change, negative = inhibition",[6],6.38%
same,activity,[7],-16.7%
same,activity,[8],-3.6%
same,outcome,[9],inactive
CCCCCCOC(=O)NC(=N)c1ccc(NCc2nc3cc(C(=O)N(CCC(=O)OCC)c4ccccn4)ccc3n2C)cc1,Potency,[1],18.6 µM (active)
same,Potency,[3],inactive
same,Potency,[4],inactive
NS(=O)(=O)c1ccc(N2CCCCS2(=O)=O)cc1,Potency,[1],inactive
same,Potency,[3],inactive
same,Potency,[4],inactive
CCOC(=O)c1ccc(OCCN2C[C@H](O)[C@@H](O)[C@H](O)[C@H]2CO)cc1,Potency,[1],inactive
same,Potency,[3],inactive
same,Potency,[4],inactive

# Reference: PubChem BioAssay (NCATS)
